Measurements reported in PubChem BioAssay AID1863 (Southern Research Specialized Biocontainment Screening …, 2009).
In all, about 300,000 compounds went through this assay and about 480 (0.16%) were called active.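 How the source made its calls: active means inhibition over 29.93%, a cutoff 3 SD above the screen mean, later confirmed by dose response; inconclusive means inhibition over 29.93% but no dose response follow-up; inactive means inhibition at most 29.93% or unconfirmed.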 Not all results are given here. Measured potencies and affinities stand elsewhere.

Experiment: PhoP-dependent GFP reporter repression – Salmonella Typhimurium, primary screen (AID 1863);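 further: 0% = low Mg2+ inducing control and 100% = high Mg2+ repressing control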
Details: S. Typhimurium PhoP-regulated promoter GFP reporter, 4 h; at 50 µM; hits give high values

inhibition, inactive:
O=C(Nc1ccc(N2CCOCC2)c(Cl)c1)c1ccc(F)cc1 -2.15%, S=C(NCC1CCCO1)c1ccc(Br)cc1 (stereo not drawn) 2.88%, CCOC(=O)C1(C)/C(=N/Nc2ccccc2)C(=O)C(=O)N1c1ccccc1 (stereo not drawn) -7.22%, CCCn1cnnc1CNC(=O)C1CCC(=O)N(CCCc2ccccc2)C1 (stereo not drawn) 2.57%, CCOC(=O)c1cc(S(=O)(=O)NCC2CCN(Cc3cccc(C)c3)CC2)cn1C 1.53%, O=C(Nc1ccnn1C1CCN(C(=O)c2c(F)cccc2F)CC1)C1CC1 -1.51%, Cc1ncc(CN2CCCC(CCC(=O)NCc3ccc(F)c(F)c3)C2)s1 (stereo not drawn) -2.44%, Cn1cnc([N+](=O)[O-])c1Oc1ccccc1 21.7%, Cn1cnc([N+](=O)[O-])c1Oc1ccc2ccccc2c1 16.2%, CCCCCCC(C)n1[nH]c(=O)cc1N (stereo not drawn) 0.2%, Cc1ccc(-c2noc(CN3C(C)CCCC3C)n2)cc1 (stereo not drawn) 3.05%, Cc1ccc(C(=O)NC2CCCCC2)cc1S(=O)(=O)N1CCCC1 4.45%, O=C(O)c1cc(S(=O)(=O)NC(CO)C(O)c2ccc([N+](=O)[O-])cc2)ccc1Br (stereo not drawn) 8.08%, CS(=O)(=O)c1ccc(C(=O)NCc2ccccc2F)cc1 -3.92%, CS(=O)(=O)c1ccc(C(=O)NC(Cc2ccccc2)c2ccccc2)cc1 (stereo not drawn) 4.54%, Cc1ccc(NC(=S)NC(CO)C(O)c2ccc([N+](=O)[O-])cc2)cc1 (stereo not drawn) 8.17%, Cc1cccc(CN2CCN(Cc3cccc(-n4cccn4)c3)CC2CCO)n1 (stereo not drawn) -2.39%, O=C1CCN(Cc2ccc(Cl)cc2)N1 -4.83%, CC(=O)c1cccc(S(=O)(=O)Nc2ccc(N3CCOCC3)cc2)c1 -4.4%, NC1=NC[C@H](c2ccccc2)N1CC1CCCCC1 -3.43%, NCCCC[C@H]1CN=C(N)N1CCCCC1CCCCC1 11.9%, CCCCN1C(N)=NC[C@@H]1c1ccccc1 -3.32%, CCCCN1C(N)=NC[C@H]1Cc1ccc(O)cc1 5.24%, CCCCN1C(N)=NC[C@@H]1Cc1ccc(O)cc1 0.58%, NC1=NC[C@@H](Cc2ccc(O)cc2)N1CCC12CC3CC(CC(C3)C1)C2 -0.89%, NC1=NC[C@@H](Cc2ccc(O)cc2)N1CC1CCCCC1 -0.19%, NC1=NC[C@H](Cc2ccc(O)cc2)N1CC1CCCCC1 3.06%, Cc1ccccc1OCC(=O)Nc1ccc(N2CCN(C)CC2)c(Cl)c1 5.97%, COC(=O)c1ccc(OCC(=O)c2ccc(C)c(C)c2)cc1 -11.3%, CCOC(=O)c1c(-c2ccccc2)nc2cc(C)ccn12 -0.32%, Nc1nonc1NN=C1CCCCC1 2.62%, COc1ccc(N(CC(=O)NC2CCCC2)C(=O)c2ccc(C)s2)cc1OC -1.51%, Cc1ccc(S(=O)(=O)N/N=C/c2cccs2)cc1 1.58%, COc1ccc(OC)c(S(=O)(=O)CC(O)CS(=O)(=O)c2ccccc2)c1 (stereo not drawn) -7.1%, O=C(CC1C(=O)NCCN1CCCc1ccccc1)NCCc1ccccc1F (stereo not drawn) 5.1%, CN(C)C1=NC[C@H](Cc2ccccc2)N1CCCC1CCCC1 -2.38%, NC1=NC[C@H](Cc2ccccc2)N1CC1CCCCC1 -1.5%, Cc1nn(-c2ccccc2)c(N2CCCC2)c1/C=N/NC(=O)c1ccccc1O -4.47%, O=C(Oc1ccc(/C=N/NC(=O)c2ccccc2O)cc1)c1ccccc1 -2.42%, Cc1ccc(CCNC(=O)C2CCCN(S(=O)(=O)c3c(C)nn(C)c3C)C2)cc1 (stereo not drawn) -2.59%, Cc1[nH]c2ccccc2c1C(=O)CSC(=S)N1CCCCC1 -9.67%, O=C(Cc1nnc(NC(=O)Nc2ccccc2)s1)Nc1ccccc1 0.5%, Cc1cccc(NC(=S)N2CCC(N(C)CC3CCCO3)CC2)c1 (stereo not drawn) 2.69%, CCC(C)(C)c1ccc(OCC(=O)N(C)C)c(C(C)(C)CC)c1 -2.72%, Cc1cc(C(C)(C)C)ccc1OCCCCN1CCCC1 -7.85%, CCC(C)(C)c1ccc(OCCCC[n+]2cccc(C)c2)c(C(C)(C)CC)c1 25.6%, Cc1cc[n+](CC[n+]2ccc(C)cc2)cc1 6.23%, Cc1nc2c(ncn2-c2ccccc2)c(=O)n1NC(=O)CN1CCN(C)CC1 4.84%, COc1ccc(CNc2ncccc2[N+](=O)[O-])cc1 2.57%, COC(C(=O)Nc1ccc(Br)cc1F)c1ccccc1 (stereo not drawn) 4.52%, COc1ccc2[nH]cc(/C=N/NS(=O)(=O)c3ccc(C)cc3)c2c1 -5.48%, NC(=S)N/N=C/c1c[nH]c2ccc(OCc3ccccc3)cc12 1.88%, N=c1n(Cc2ccc(Cl)cc2)c2ccccc2n1CC(O)COc1ccccc1 (stereo not drawn) 3.85%, COc1ccccc1OCC(O)Cn1c(=N)n(Cc2ccccc2)c2ccccc21 (stereo not drawn) -0.92%, O=C(NC1CCCCC1)C1COc2ccccc2O1 (stereo not drawn) 1.35%, O=C(N/N=C/c1ccc([N+](=O)[O-])o1)c1ccncc1 3.52%, O=C(N/N=C/C=C/c1ccc([N+](=O)[O-])cc1)c1cccs1 -4.65%, O=C(N/N=C/C=C/c1ccccc1[N+](=O)[O-])c1cccs1 -10.8%, Cc1cc(C(=O)N/N=C/c2ccc([N+](=O)[O-])o2)c(C)o1 -2.92%, Cc1scc(C(=O)N/N=C/c2ccco2)c1C 0.79%, CCCC(=O)Nc1ccc(C(=O)N/N=C/c2ccc([N+](=O)[O-])o2)cc1 -16.6%, OC1CCN(Cc2ccc(OCc3ccccc3)cc2)CC1 2.08%, O=S(=O)(c1ccc(Br)cc1)N1CCN=C1SCc1cccc(F)c1 -2.02%
